Sampled rows, rich in hits. Any-hit rate of the full collection: about 6.3%.
TIM10 inh: TIM10 yeast growth inhibition; inhibition, % at 10 µM; hit rate 1.4% among 330,000; S. cerevisiae TIM10 strain growth, BacTiter-Glo luminescence, 24 h; AID 463195;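 active means inhibition of 40% or more at the single tested concentration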;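 further: wild-type TIM10 isogenic control strain grown at permissive 25 °C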
MPTP block: blocks calcium-induced mitochondrial swelling | isolated mouse mitochondria, Ca2+ swelling absorbance, 30 min | inhibition, % at 10 µM | hit rate 1.4% among 360,000;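 active means inhibition of 50% or more, scaled per plate between neutral and stimulator controls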;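 further: 0% = DMSO wells given calcium and 100% = 1 mM EGTA wells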
tim10-1 inh: inhibits growth of tim10-1 mutant yeast; S. cerevisiae tim10-1 ts strain growth, BacTiter-Glo, 24 h; inhibition, % at 20 µM; hit rate 2.2% among 330,000;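 active means inhibition of at least 40%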;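 further: mutant grown at 25 °C; 0% = DMSO wells with yeast and 100% = wells holding no yeast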
tim23-1 inh: inhibits growth of tim23-1 mutant yeast; S. cerevisiae tim23-1 growth, BacTiter-Glo luminescence, 24 h; inhibition, % at 20 µM; hit rate 1.3% among 330,000;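 active means growth inhibition of the mutant yeast at or above 50%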;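 further: temperature-sensitive mutant grown at 25 °C; plate controls were DMSO-treated mutant yeast for no effect and medium wells lacking yeast for full effect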
Mdm2-MdmX inh: inhibitors of human Mdm2/MdmX interaction. O15151+Q00987. SaOS-2 split-luciferase Mdm2/MdmX complementation, luminescence. inhibition, % at 8 µM. hit rate 3% among 330,000. AID 485346;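 active means inhibition of at least 50% at 8 µM in the primary screen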
Target sequence (O15151 whole entry, looked up): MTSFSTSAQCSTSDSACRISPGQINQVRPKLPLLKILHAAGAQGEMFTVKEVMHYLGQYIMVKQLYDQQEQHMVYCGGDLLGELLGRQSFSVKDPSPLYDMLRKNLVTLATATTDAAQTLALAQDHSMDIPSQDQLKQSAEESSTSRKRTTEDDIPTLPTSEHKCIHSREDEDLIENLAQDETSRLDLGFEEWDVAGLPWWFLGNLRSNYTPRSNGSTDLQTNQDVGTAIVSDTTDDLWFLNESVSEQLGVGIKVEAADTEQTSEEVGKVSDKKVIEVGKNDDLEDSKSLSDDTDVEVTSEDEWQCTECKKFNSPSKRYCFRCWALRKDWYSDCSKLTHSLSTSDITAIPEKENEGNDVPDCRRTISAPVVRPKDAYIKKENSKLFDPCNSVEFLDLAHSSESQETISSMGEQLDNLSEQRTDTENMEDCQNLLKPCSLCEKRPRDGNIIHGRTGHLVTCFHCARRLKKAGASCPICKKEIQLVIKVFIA
Target sequence (Q00987 whole entry, looked up): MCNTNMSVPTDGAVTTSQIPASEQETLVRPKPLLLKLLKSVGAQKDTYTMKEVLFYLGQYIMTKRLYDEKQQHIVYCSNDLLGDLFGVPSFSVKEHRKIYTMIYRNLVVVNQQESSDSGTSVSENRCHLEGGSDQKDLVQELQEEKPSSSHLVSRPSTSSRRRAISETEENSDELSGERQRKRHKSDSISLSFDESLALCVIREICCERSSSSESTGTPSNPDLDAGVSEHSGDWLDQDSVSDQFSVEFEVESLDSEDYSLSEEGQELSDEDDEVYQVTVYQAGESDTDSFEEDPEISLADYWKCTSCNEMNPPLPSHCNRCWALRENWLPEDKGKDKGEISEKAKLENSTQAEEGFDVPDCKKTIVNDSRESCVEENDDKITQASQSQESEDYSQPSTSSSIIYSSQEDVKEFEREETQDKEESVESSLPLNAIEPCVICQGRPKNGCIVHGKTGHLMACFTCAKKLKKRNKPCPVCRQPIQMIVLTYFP
Mdm2 MdmX conf: confirmation of human Mdm2/MdmX interaction inhibitors | shares compounds with Mdm2-MdmX inh | Mdm2-MdmX binding, luminescent assay | inhibition, % at 8 µM | hit rate 55% among 10,000 | AID 489028; in the data active means inhibition above about 40%
FLuc counter: full-length luciferase inhibition in Mdm2/MdmX counter-screen; hit rate 77% among 6,200; shares compounds with Mdm2-MdmX inh; AID 504607; inhibition, % at 8 µM; SaOS-2 full-length luciferase counterscreen, luminescence;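 active means mean inhibition at 8 µM reaching about 37%, which flags the compound as non-specific, limit read from the data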;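 further: p53-null SaOS-2 cells with luciferase driven by a doxycycline-inducible promoter; compound on cells about two nights before reading with doxycycline added after day one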
Numbers without * were called inactive; . = no result given.

SMILES	TIM10 inh	MPTP block	tim10-1 inh	tim23-1 inh	Mdm2-MdmX inh	Mdm2 MdmX conf	others
Cn1nc(-c2ccc(N3CCCCC3)c(NC(=O)c3ccco3)c2)c2ccccc2c1=O	20	-2	24	30	88*	44*	FLuc counter=41*
COc1ccc(NC(=O)CN(C)C(=O)c2cn(-c3ccccc3)nc2-c2ccc(OC)cc2)cc1	18	-1	33	27	9	.
Cc1ccccc1OCc1nc2ccccc2c(=O)n1/N=C/c1cn[nH]c1-c1ccc(Br)cc1	11	5	9	14	69*	24
COc1ccc(C(=O)NNC(=O)c2cc3ccccc3cc2O)cc1	-1	4	-3	6	50*	39
CC1=C(C(=O)OCc2ccc3c(c2)OCO3)C(c2ccc(O)c([N+](=O)[O-])c2)NC(=O)N1 (centres undefined)	-9	0	9	7	51*	35
CCCCNC(=O)C(NC(=O)c1ccc2ccccc2c1)C(=O)c1ccccc1 (centres undefined)	.	2	.	.	.	.
Cc1cc(C(=O)NCCN2CCN(c3cccc(Cl)c3)CC2)n(-c2ccccc2)n1	2	0	22	11	53*	59*	FLuc counter=62*
COc1ccc(/C=C2/SC(=S)N(CCCC(=O)Nc3cccc(O)c3)C2=O)cc1	8	-1	31	27	83*	43*	FLuc counter=29
COc1cccc(-c2nnc3sc(-c4ccco4)nn23)c1	-14	2	-8	5	-26	.
CCNC(=O)C1(C)CCCN(Cc2ccc(-n3ccnc3)cc2)C1 (centres undefined)	.	0	.	.	.	.
COc1ccccc1C1CC(=O)Nc2cc3c(cc21)OCCO3 (centres undefined)	2	-1	0	-3	55*	59*	FLuc counter=64*
Cc1cc(C(C)(C)CC(C)(C)C)ccc1OCCOCC[N+](C)(C)Cc1ccccc1	8	9	5	23	100*	96*	FLuc counter=54*
CCOC(=O)c1cnc(-n2nc(C)cc2C)nc1NCCO	10	-5	13	-12	9	.
O=C(Nc1ccncc1)c1cc(-c2ccccn2)nc2ccccc12	-7	1	19	-16	9	.
C/C(=N\NC(=O)c1ccc2c(c1)OCCO2)c1ccccc1	10	4	9	16	71*	-13
CCCCC(=O)N(C)c1c(C)nc2ccc(C(=O)N3CCN(S(=O)(=O)CC)CC3)cn12	.	-2	.	.	.	.
CC(=O)c1c(C)[nH]c(C(=O)CSc2nnc(-c3ccccc3)n2Cc2ccc3c(c2)OCO3)c1C	9	-3	1	14	77*	30
CCOC(=O)C1=CN(Cc2cccc(F)c2)S(=O)(=O)NC1CCc1ccccc1 (centres undefined)	8	4	22	45	61*	29	FLuc counter=47*
Cc1ccc(C2CC(C(F)F)n3ncc(C(=O)Nc4c(C)nn(Cc5c(F)cccc5Cl)c4C)c3N2)cc1 (centres undefined)	24	0	22	2	70*	26
Cn1cc([C@]2(O)C(=O)Nc3ccc(F)cc32)c2ccccc21	.	4	.	.	.	.
CCCCC/C=C/C1=CC(=O)C[C@H](c2ccc(OC)cc2)C1	8	0	28	24	2	.
CCOC(=O)COc1cccc2c(=O)n(CC(=O)NCc3ccc(F)cc3)ccc12	2	1	9	7	59*	61*	FLuc counter=83*
O=C1N=C2SCCN2/C1=C\c1ccc(Cl)cc1	0	0	7	-8	52*	5
COc1ccc(-c2cc(C(=O)NCC3CCCCC3)[nH]n2)c(C)c1	.	0	.	.	.	.
CCc1ccc2nc(N(CCN(C)C)C(=O)/C=C/c3cccs3)sc2c1	22	1	17	18	51*	21
SMILES	TIM10 inh	MPTP block	tim10-1 inh	tim23-1 inh	Mdm2-MdmX inh	Mdm2 MdmX conf	others
CCOC(=O)c1c(C)n(-c2ccc(F)cc2)c2ccc(O)cc12	12	2	-9	19	11	.
O=C(NCc1cccnc1)c1cc(C2CCCN(S(=O)(=O)c3cccc4cccnc34)C2)on1 (centres undefined)	.	0	.	.	.	.
CCN1/C(=C/c2ccc3ccccc3[n+]2CCCS(=O)(=O)[O-])C=Cc2cc(C)ccc21	.	18	.	.	.	.
COc1ccccc1C1c2ccc3ccccc3c2Oc2ncn(CCN(C)C)c(=N)c21 (centres undefined)	26	-2	20	20	100*	85*	FLuc counter=38*
COc1ccccc1-c1cc(-c2ccccc2)nc(SC(C(N)=O)c2ccccc2)c1C#N (centres undefined)	6	1	19	-3	93*	58*	FLuc counter=19
O=C(Nc1cccc(-c2nc3ccccc3o2)c1)c1ccc(N2C(=O)C3C4C=CC(C4)C3C2=O)cc1 (centres undefined)	-5	-21	-4	-6	59*	21
COc1ccc(/C(N)=N/OC(=O)c2ccc(Br)o2)cc1	-5	-1	17	-17	-58	.
C(=N\Nc1ccc2ccccc2n1)/c1ccc2c(c1)OCCO2	-2	0	10	12	69*	79*	FLuc counter=98*
CCN1C(=O)c2cccc3c(S(=O)(=O)Nc4ccncc4)ccc1c23	-4	0	10	-6	19	.
CNC(=O)c1cccnc1Nc1cccc(C(F)(F)F)c1	20	6	22	35	13	.
COc1cccc(CN(C)C(=O)c2cc(-c3ccc(F)cc3)nc3ccccc23)c1	13	0	31	41	53*	16
Cc1ccccc1CN1C(=O)c2ccccc2C1c1nnnn1C(C)C (centres undefined)	.	0	.	.	.	.
COC(=O)C1=C(C)N(Cc2ccccc2)C(=NCCc2c[nH]c3ccccc23)N[C@H]1c1ccccc1	7	3	3	7	55*	15
COc1ccc(-c2cncnc2-c2ccc(OC)cc2O)cc1	2	0	22	16	62*	62*	FLuc counter=27
NC(=S)Cc1nc2n(n1)Cc1ccccc1-2	-2	-2	6	0	-32	.
Cn1c(=O)c(Sc2ccccc2)c(O)c2ccccc21	2	0	-14	2	-11	.
COC(=O)[C@]12CCCCC=C1N(Cc1ccco1)C(=O)[C@H](CC(=O)NCC13CC4CC(CC(C4)C1)C3)C2	.	-2	.	.	.	.
CCN1CCN(c2ccc(S(=O)(=O)N3CCCCC3)cc2N)CC1	8	1	-1	-11	14	.
COc1cc(OC)cc(C2=Cc3ccc(OC)cc3C(CC(C)=O)N2c2ccc(-c3cccs3)cc2)c1 (centres undefined)	.	1	.	.	.	.
CC(C)c1ccc(CN2CCC2(C)C(=O)Nc2cccc(Oc3ccccc3)c2)cc1 (centres undefined)	.	3	.	.	.	.
N=c1n(CCN2CCCCC2)c2ccccc2n1CC(O)c1ccc(Cl)c(Cl)c1 (centres undefined)	-9	4	-13	-40	99*	96*	FLuc counter=56*
Cc1nc(N)c(C#N)c(-c2cccnc2)c1-c1ccccc1	-6	-1	9	8	56*	42*	FLuc counter=56*
COc1ccc(C(=O)OCC(=O)NC2CC2)cc1	.	-2	.	.	.	.
